# From PubChem BioAssay (EPA / NIEHS)
# Records with an inconclusive call do not appear. Active and inactive are the calls of the source. How the source made its calls, unless noted: active means hit-call score of the fitted dose curve at least 0.9, where 1 is the maximum; inconclusive means response in the unintended direction; inactive means score below 0.9.
# Tests used:
# [1] = biological target: Peroxisome proliferator-activated receptor gamma (Homo sapiens) (UniProt P37231); experiment: OT_PPARg_PPARgSRC1_0480: Odyssey Thera (OT) 8-hour Protein-Complementation Assay for Peroxisome Proliferator-activated Receptor Gamma / SRC-1 Co-activator (AID 2283387);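 further: nuclear to cytoplasmic split Venus YFP fluorescence ratio reporting PPARg SRC-1 interaction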
# Outline: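 Protein-fragment complementation of split Venus YFP reports PPARg/SRC-1 interaction in HEK293T (transfected 48 h before treatment), exposed 8 h. Readout: N/C fluorescence ratio at 488 nm from imaging, Draq5 for segmentation, positive fit relative to DMSO.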
# [2] = biological target: Peroxisome proliferator-activated receptor gamma (Homo sapiens) (UniProt P37231); experiment: OT_PPARg_PPARgSRC1_1440: Odyssey Thera (OT) 24-hour Protein-Complementation Assay for Peroxisome Proliferator-activated Receptor Gamma/ SRC-1 Co-activator (AID 2283388);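 further: nuclear to cytoplasmic ratio of reconstituted Venus YFP fluorescence in fixed imaged cells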
# Outline: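 Readout is the 488 nm N/C fluorescence ratio from fixed, Draq5-stained HEK293T cells after 24 h compound exposure. Cells carried transiently transfected PPARg and SRC-1 fused to Venus fragments, transfected 48 h before treatment.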
# [3] = CEETOX_H295R_11DCORT: CeeTox H295R High-throughput Steroidogenesis Assay for 11-Deoxycortisol (11DCORT) (AID 2283432; active means hit-call score of the fitted dose curve at least 0.9, where 1 is the maximum; inactive means score below 0.9); conditions: actives raise or lower the signal
# Outline: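 Human adrenal H295R cells were prestimulated with 10 uM forskolin for 48 h, then exposed to test chemical (0.1% DMSO final) for 48 h. Medium 11-deoxycortisol was quantified by MTBE extraction and HPLC-MS/MS; bidirectional fitting relative to DMSO.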
# [4] = CEETOX_H295R_OHPREG: CeeTox H295R High-throughput Steroidogenesis Assay for OH-Pregnenolone (OHPREG) (AID 2283434; active means hit-call score of the fitted dose curve at least 0.9, where 1 is the maximum; inactive means score below 0.9); conditions: actives raise or lower the signal
# Outline: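 H295R cells pre-stimulated 48 h with 10 uM forskolin, then exposed 48 h to chemical in 0.1% DMSO. 17alpha-hydroxypregnenolone in medium quantified by MTBE extraction and HPLC-MS/MS; bidirectional fit versus DMSO, viability checked by MTT.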
# [5] = CEETOX_H295R_OHPROG: CeeTox H295R High-throughput Steroidogenesis Assay for OH-Progesterone (OHPROG) (AID 2283435; active means hit-call score of the fitted dose curve at least 0.9, where 1 is the maximum; inactive means score below 0.9); conditions: actives raise or lower the signal
# Outline: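 H295R human adrenal cells were prestimulated 48 h with 10 uM forskolin, then exposed 48 h to test chemical (0.1% DMSO final). 17alpha-hydroxyprogesterone in medium was measured by HPLC-MS/MS after MTBE extraction; bidirectional fitting vs DMSO.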
# [6] = CEETOX_H295R_CORTIC: CeeTox H295R High-throughput Steroidogenesis Assay for Corticosterone (CORTIC) (AID 2283437; active means hit-call score of the fitted dose curve at least 0.9, where 1 is the maximum; inactive means score below 0.9;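 further: corticosterone secreted into medium quantified by mass spectrometry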); conditions: actives raise or lower the signal
# Outline: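 H295R adrenal cells prestimulated 48 hours with 10 uM forskolin, then exposed 48 hours to chemical in 0.1% DMSO. Corticosterone in medium measured by HPLC-MS/MS after MTBE extraction; MTT viability in the same wells; bidirectional fit versus DMSO.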
# [7] = CEETOX_H295R_CORTISOL: CeeTox H295R High-throughput Steroidogenesis Assay for Cortisol (AID 2283438; active means hit-call score of the fitted dose curve at least 0.9, where 1 is the maximum; inactive means score below 0.9;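 further: cortisol secreted into medium quantified by LC-MS/MS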); conditions: actives raise or lower the signal
# Outline: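 H295R human adrenal cells were prestimulated 48 h with 10 uM forskolin, then exposed 48 h to test chemical (0.1% DMSO final). Medium cortisol was quantified by HPLC-MS/MS after MTBE extraction; bidirectional fitting relative to DMSO baseline.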
# [8] = CEETOX_H295R_DOC: CeeTox H295R High-throughput Steroidogenesis Assay for DOC (AID 2283439; active means hit-call score of the fitted dose curve at least 0.9, where 1 is the maximum; inactive means score below 0.9); conditions: actives raise or lower the signal
# Outline: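 H295R adrenal cells prestimulated 48 h with 10 uM forskolin, then exposed 48 h to test chemical (0.1% DMSO final). Medium 11-deoxycorticosterone extracted with MTBE, quantified by HPLC-MS/MS; bidirectional fit versus DMSO baseline; MTT viability in same wells.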
# [9] = CEETOX_H295R_ANDR: CeeTox H295R High-throughput Steroidogenesis Assay for Androstenedione (ANDR) (AID 2283436; active means hit-call score of the fitted dose curve at least 0.9, where 1 is the maximum; inactive means score below 0.9); conditions: actives raise or lower the signal
# Outline: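 H295R cells, following OECD 456 with minor changes, exposed to chemicals for 48 h. Androstenedione in the medium was quantified by HPLC-MS/MS after MTBE extraction. Fitting was bidirectional versus DMSO; chemicals were diluted until MTT viability was ≥70%.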
# Peroxisome proliferator-activated receptor gamma (Homo sapiens), sequence (P37231 whole entry, looked up, the tested form may be a part): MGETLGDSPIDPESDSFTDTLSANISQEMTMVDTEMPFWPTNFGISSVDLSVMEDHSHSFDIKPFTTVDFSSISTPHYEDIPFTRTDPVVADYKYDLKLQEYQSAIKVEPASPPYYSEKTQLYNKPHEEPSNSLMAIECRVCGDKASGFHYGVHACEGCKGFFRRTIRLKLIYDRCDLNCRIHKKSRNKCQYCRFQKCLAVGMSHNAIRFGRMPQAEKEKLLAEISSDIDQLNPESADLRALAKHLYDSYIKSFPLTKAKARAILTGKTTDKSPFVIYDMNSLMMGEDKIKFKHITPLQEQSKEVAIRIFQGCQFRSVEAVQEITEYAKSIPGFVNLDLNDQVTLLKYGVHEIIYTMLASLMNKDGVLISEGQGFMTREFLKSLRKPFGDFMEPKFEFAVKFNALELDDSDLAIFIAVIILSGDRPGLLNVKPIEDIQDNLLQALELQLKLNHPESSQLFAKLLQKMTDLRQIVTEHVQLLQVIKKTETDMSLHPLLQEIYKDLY
compound,measurement,setting,value
CCCC(=O)OCCC(C)C,outcome,[1],inactive
same,outcome,[2],inactive
O=C1CCC(C2CCCCC2)CC1,outcome,[1],inactive
same,outcome,[2],inactive
same,outcome,[3],inactive
same,AC50,[4],80.4 µM (active)
same,AC50,[5],76.8 µM (active)
same,outcome,[6],inactive
same,outcome,[7],inactive
same,outcome,[8],inactive
CO[C@H]1/C=C/O[C@@]2(C)Oc3c(C)c(O)c4c(O)c(c(/C=N/N5CCN(C)CC5)c(O)c4c3C2=O)NC(=O)/C(C)=C\C=C\[C@H](C)[C@H](O)[C@@H](C)[C@@H](O)[C@@H](C)[C@H](OC(C)=O)[C@@H]1C,outcome,[1],inactive
same,outcome,[2],inactive
same,outcome,[4],inactive
same,outcome,[5],inactive
CCCCCCCCN(C)CCCCCCCC,outcome,[1],inactive
same,outcome,[2],inactive
same,outcome,[3],inactive
same,outcome,[4],inactive
same,AC50,[5],50 µM (active)
same,outcome,[9],inactive
same,outcome,[6],inactive
same,outcome,[7],inactive
same,outcome,[8],inactive
O=C1c2ccccc2C(=O)N1CCc1noc(-c2ccc(CN3CCCCCC3)s2)n1,outcome,[1],inactive
same,outcome,[2],inactive
same,AC50,[4],4.81 µM (active)
same,outcome,[5],inactive
O=C(O)Cc1cc(I)c(Oc2ccc(O)c(I)c2)c(I)c1,outcome,[1],inactive
same,outcome,[2],inactive
